Test results as given in paper PMC7862700, “An all-to-all approach to the identification of sequence-specific readers for epigenetic DNA modifications on cytosine”.

Experiments:
Test in all cases: DAPPL (digital affinity profiling via proximity ligation, sequencing); 10 mM Tris-HCl pH 7.5, 50 mM NaCl, 1 mM DTT, 4% glycerol, room temperature, 30 min; GST-TFs on glutathione beads, 16-mer random dsDNA library, 0.1% formaldehyde crosslink after washing; high values mean tight binding
Details in all cases: protein: recombinant; tags: N-terminal GST; dsDNA, one strand shown
FLI1 = target: T1, FLI1 (Homo sapiens, UniProt Q01543 1-452)
T1 sequence: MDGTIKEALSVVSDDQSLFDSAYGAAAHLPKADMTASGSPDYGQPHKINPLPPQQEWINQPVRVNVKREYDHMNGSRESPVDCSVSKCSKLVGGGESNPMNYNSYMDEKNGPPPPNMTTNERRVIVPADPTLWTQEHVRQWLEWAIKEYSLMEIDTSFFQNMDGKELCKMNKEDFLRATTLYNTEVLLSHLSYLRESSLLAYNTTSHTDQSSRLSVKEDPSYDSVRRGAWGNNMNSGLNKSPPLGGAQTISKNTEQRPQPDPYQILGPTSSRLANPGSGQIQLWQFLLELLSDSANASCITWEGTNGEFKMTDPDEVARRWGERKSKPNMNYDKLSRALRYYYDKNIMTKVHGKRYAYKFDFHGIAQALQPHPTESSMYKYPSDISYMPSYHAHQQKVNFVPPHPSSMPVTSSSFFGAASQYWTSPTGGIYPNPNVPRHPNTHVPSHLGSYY
Procedure, shortened: (§1)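 Binding signal is defined as a hexamer's read frequency for one factor over its frequency for the tag-only sample. To obtain reads, GST-fused human transcription factors were expressed in yeast, captured on glutathione beads, barcoded with DNA and pooled with that sample. Pools met 200 nmole of a 16-mer random double-stranded DNA library in Tris/NaCl/DTT/glycerol buffer for 30 min at room temperature before washing, 0.1% formaldehyde crosslinking, proximity ligation (BsaI/T4 ligase, 1 h, 37 °C), PCR and Illumina NextSeq500 sequencing.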

ELK1 = target: T2, ELK1 (Homo sapiens, UniProt P19419 1-428)
T2 sequence: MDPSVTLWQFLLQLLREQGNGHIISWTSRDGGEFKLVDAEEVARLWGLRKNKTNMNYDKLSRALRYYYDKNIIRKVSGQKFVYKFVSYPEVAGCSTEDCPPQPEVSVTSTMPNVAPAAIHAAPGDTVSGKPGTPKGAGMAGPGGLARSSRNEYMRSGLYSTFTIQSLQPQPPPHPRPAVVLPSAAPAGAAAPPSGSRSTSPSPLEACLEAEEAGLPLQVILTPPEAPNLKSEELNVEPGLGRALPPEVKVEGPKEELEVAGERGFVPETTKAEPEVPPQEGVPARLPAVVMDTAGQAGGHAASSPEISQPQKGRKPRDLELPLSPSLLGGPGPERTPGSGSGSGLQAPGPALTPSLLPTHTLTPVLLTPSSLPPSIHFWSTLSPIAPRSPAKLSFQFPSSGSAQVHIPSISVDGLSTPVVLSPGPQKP
Procedure, shortened: as §1

GABPA = target: T3, GABPA (Homo sapiens, UniProt Q06546 1-454)
T3 sequence: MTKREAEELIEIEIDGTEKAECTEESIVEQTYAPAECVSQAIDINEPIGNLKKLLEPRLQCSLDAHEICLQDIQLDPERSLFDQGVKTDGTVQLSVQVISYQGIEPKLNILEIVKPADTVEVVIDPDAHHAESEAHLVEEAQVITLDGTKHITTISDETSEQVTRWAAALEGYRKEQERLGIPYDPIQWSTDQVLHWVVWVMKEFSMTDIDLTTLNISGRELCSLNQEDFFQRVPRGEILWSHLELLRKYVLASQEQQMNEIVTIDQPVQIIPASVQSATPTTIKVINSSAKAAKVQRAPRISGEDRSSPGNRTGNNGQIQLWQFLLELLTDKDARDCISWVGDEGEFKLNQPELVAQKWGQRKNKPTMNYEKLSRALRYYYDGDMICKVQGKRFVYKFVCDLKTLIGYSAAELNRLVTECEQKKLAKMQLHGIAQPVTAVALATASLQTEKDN
Procedure, shortened: as §1

ERG = target: T4, ERG (Homo sapiens, UniProt P11308 1-479)
T4 sequence: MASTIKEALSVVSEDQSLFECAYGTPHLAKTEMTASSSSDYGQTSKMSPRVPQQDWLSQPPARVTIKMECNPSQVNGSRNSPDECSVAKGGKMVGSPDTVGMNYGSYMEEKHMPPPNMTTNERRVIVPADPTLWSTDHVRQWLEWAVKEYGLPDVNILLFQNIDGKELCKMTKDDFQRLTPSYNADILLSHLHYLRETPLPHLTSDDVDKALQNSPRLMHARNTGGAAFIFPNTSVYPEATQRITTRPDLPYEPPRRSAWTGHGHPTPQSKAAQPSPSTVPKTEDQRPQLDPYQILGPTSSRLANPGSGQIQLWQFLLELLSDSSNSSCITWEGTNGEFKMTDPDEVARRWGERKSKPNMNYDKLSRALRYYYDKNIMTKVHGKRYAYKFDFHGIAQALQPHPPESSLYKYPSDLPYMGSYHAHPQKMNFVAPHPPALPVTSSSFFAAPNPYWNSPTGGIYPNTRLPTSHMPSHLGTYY
Procedure, shortened: as §1

ELF1 = ELF1 (Homo sapiens, UniProt P32519 1-619)
Chain of ELF1 (P32519 whole entry): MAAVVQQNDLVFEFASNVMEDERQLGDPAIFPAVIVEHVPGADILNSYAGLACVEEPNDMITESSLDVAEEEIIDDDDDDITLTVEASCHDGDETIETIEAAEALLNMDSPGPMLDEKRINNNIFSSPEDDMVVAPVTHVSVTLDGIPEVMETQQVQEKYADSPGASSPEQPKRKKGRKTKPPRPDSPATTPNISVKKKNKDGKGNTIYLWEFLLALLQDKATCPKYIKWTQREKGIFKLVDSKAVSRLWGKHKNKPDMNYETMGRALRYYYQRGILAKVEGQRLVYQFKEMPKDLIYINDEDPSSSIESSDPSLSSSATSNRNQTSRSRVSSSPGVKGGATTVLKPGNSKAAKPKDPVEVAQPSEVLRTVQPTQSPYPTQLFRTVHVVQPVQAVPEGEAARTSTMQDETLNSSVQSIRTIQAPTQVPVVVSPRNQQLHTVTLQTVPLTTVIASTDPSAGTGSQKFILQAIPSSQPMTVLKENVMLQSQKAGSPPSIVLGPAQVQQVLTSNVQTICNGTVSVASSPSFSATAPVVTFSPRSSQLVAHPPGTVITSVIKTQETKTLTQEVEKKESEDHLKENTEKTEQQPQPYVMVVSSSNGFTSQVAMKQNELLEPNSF
Procedure, shortened: as §1

EHF = target: T5, EHF (Homo sapiens, UniProt Q9NZC4 1-300)
T5 sequence: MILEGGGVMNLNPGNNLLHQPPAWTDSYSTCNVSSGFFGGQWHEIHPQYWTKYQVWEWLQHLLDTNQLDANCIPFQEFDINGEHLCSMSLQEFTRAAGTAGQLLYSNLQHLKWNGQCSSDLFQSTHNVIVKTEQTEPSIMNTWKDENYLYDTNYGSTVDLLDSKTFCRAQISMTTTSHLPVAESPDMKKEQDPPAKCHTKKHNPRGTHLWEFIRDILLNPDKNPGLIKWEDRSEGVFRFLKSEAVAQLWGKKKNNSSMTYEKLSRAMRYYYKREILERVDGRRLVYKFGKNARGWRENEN
Procedure, shortened: as §1

SPI1 = SPI1 (Homo sapiens, UniProt P17947 1-270)
Procedure, shortened: as §1

SPIB = SPIB (Homo sapiens, UniProt Q01892 1-262)
Chain of SPIB (Q01892 whole entry): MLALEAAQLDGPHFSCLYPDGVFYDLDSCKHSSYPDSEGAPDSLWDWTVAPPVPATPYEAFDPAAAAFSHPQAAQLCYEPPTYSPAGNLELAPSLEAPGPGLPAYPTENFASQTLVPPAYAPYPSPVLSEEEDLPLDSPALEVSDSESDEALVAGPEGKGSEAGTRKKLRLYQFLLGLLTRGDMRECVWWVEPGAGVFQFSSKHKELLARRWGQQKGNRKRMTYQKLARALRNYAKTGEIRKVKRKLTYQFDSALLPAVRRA
Procedure, shortened: as §1

ELK3 = target: T6, ELK3 (Homo sapiens, UniProt P41970 1-407)
T6 sequence: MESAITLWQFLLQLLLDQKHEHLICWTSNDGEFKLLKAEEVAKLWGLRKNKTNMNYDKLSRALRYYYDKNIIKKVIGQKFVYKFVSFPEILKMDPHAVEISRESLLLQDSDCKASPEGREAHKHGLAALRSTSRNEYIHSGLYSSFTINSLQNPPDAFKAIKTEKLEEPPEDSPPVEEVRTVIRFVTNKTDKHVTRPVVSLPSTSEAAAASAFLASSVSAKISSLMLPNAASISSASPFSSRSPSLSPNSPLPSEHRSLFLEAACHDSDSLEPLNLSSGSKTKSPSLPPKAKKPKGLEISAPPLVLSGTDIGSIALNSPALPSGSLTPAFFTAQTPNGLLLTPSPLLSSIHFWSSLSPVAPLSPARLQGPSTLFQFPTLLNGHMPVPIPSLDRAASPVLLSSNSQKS
Procedure, shortened: as §1

FEV = target: T7, FEV (Homo sapiens, UniProt Q99581 1-238)
T7 sequence: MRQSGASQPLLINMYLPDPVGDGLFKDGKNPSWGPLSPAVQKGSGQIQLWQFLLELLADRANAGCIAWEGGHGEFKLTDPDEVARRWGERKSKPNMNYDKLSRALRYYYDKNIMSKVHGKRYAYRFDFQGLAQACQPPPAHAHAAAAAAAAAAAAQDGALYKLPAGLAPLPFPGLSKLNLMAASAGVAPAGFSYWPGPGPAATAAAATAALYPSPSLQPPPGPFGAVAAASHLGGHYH
Procedure, shortened: as §1

ETV5 = ETV5 (Homo sapiens, UniProt P41161 1-510)
Chain of ETV5 (P41161 whole entry): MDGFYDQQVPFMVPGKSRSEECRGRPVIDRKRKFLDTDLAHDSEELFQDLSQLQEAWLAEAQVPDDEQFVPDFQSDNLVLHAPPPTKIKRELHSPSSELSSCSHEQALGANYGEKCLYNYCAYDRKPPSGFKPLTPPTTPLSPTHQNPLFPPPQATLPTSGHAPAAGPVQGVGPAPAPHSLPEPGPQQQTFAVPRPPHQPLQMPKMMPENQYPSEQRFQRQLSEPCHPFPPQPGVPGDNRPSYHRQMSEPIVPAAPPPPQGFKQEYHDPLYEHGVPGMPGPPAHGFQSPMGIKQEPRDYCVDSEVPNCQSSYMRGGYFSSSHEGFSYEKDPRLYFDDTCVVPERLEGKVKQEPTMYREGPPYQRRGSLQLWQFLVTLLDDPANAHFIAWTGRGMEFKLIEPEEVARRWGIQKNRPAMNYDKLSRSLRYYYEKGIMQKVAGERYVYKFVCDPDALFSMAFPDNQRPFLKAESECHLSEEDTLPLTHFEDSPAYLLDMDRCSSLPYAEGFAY
Procedure, shortened: as §1

SPIC = target: T8, SPIC (Homo sapiens, UniProt Q8N5J4 1-248)
T8 sequence: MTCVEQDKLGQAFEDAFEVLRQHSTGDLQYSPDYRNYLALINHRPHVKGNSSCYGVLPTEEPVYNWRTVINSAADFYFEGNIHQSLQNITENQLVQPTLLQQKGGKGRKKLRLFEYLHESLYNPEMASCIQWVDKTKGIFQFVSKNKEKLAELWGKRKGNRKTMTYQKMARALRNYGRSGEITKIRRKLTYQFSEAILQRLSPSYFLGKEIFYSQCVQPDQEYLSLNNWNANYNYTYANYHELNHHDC
Procedure, shortened: as §1

ELF4 = ELF4 (Homo sapiens, UniProt Q99607 1-663)
Chain of ELF4 (Q99607 whole entry): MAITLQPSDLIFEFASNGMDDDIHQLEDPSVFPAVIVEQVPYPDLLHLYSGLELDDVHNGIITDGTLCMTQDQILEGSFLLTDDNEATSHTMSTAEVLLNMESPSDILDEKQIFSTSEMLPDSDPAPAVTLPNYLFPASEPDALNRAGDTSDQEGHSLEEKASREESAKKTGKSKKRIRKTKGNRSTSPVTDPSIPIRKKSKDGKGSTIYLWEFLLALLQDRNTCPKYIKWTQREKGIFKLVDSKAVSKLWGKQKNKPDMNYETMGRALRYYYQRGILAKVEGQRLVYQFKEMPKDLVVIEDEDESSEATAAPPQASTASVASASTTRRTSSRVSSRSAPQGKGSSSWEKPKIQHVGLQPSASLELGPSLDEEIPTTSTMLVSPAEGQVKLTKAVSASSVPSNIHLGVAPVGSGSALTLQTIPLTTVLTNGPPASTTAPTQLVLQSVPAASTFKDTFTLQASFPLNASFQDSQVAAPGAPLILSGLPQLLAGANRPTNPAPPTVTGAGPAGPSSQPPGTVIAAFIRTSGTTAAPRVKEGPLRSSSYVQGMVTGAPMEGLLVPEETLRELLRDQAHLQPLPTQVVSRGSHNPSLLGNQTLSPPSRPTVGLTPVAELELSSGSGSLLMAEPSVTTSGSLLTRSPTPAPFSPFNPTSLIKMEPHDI
Procedure, shortened: as §1

ELK4 = target: T9, ELK4 (Homo sapiens, UniProt P28324-2 1-405)
T9 sequence: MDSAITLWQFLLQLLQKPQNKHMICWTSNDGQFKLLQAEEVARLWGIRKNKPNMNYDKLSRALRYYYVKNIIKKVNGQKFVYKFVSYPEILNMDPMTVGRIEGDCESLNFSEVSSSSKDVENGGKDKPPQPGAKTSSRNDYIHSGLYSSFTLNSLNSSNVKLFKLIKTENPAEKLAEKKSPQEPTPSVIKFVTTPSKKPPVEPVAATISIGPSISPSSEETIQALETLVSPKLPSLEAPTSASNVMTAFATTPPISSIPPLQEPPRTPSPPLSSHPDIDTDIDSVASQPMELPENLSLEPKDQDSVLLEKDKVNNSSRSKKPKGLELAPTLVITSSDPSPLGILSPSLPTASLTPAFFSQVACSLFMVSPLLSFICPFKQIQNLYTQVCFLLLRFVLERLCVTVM
Procedure, shortened: as §1

ETV2 = target: T10, ETV2 (Homo sapiens, UniProt O00321 1-342)
T10 sequence: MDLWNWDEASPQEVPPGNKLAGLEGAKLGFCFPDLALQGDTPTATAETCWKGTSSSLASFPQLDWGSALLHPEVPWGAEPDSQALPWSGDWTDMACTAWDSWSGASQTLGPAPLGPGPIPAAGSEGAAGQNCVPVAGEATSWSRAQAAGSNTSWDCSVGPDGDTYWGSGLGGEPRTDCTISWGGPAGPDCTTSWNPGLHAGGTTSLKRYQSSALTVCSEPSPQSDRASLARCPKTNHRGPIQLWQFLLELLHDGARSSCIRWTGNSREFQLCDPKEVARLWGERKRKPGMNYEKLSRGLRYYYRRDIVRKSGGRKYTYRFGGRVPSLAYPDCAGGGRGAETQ
Procedure, shortened: as §1

ELF3 = target: T11, ELF3 (Homo sapiens, UniProt P78545 1-371)
T11 sequence: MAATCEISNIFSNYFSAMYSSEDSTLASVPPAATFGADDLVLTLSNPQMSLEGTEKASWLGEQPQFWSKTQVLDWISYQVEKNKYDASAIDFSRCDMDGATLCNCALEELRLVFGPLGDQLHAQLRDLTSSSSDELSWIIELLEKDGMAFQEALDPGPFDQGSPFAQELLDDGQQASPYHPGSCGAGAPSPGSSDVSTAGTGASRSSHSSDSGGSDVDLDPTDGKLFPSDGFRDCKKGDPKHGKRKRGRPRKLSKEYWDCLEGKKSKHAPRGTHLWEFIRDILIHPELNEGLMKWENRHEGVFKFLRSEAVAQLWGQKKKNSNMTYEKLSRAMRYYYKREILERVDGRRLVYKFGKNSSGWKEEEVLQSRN
Procedure, shortened: as §1

ETV1 = ETV1 (Homo sapiens, UniProt P50549 1-477)
Chain of ETV1 (P50549 whole entry): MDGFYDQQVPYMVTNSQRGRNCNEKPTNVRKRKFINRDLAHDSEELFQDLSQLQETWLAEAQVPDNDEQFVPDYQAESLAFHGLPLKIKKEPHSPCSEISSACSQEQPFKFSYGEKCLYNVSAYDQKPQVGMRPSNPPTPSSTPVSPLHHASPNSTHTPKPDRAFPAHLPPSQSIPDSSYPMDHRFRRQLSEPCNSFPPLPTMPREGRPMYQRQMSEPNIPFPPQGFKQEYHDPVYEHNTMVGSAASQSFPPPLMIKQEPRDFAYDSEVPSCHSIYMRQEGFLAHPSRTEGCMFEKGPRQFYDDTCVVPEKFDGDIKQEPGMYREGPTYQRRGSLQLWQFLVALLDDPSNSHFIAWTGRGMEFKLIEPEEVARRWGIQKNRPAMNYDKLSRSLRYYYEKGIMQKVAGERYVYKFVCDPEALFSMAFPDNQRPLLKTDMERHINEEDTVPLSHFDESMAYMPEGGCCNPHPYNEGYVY
Procedure, shortened: as §1

Question: AAGTGT was tested. Which binding signal (FLI1) did it give?
Answer: 1.18 fold enrichment (6-mer frequency, TF over GST control)

Question: And the binding signal (ELK1)?
Answer: 1.29 fold enrichment (6-mer frequency, TF over GST control)

Question: What about the binding signal (GABPA) of the same sequence?
Answer: 1.32 fold enrichment (6-mer frequency, TF over GST control)

Question: And the binding signal (ERG)?
Answer: 1.44 fold enrichment (6-mer frequency, TF over GST control)

Question: And the binding signal (ELF1)?
Answer: 1.24 fold enrichment (6-mer frequency, TF over GST control)

Question: What about the binding signal (EHF) of the same sequence?
Answer: 1.24 fold enrichment (6-mer frequency, TF over GST control)

Question: And the binding signal (SPI1)?
Answer: 1.6 fold enrichment (6-mer frequency, TF over GST control)

Question: And the binding signal (SPIB)?
Answer: 1.38 fold enrichment (6-mer frequency, TF over GST control)

Question: And the binding signal (ELK3)?
Answer: 1.37 fold enrichment (6-mer frequency, TF over GST control)

Question: What about the binding signal (FEV) of the same sequence?
Answer: 1.28 fold enrichment (6-mer frequency, TF over GST control)

Question: And the binding signal (ETV5)?
Answer: 1.33 fold enrichment (6-mer frequency, TF over GST control)

Question: What about the binding signal (SPIC) of the same sequence?
Answer: 1.6 fold enrichment (6-mer frequency, TF over GST control)

Question: And the binding signal (ELF4)?
Answer: 1.3 fold enrichment (6-mer frequency, TF over GST control)

Question: What about the binding signal (ELK4) of the same sequence?
Answer: 1.21 fold enrichment (6-mer frequency, TF over GST control)

Question: What about the binding signal (ETV2) of the same sequence?
Answer: 1.37 fold enrichment (6-mer frequency, TF over GST control)

Question: And the binding signal (ELF3)?
Answer: 1.43 fold enrichment (6-mer frequency, TF over GST control)

Question: What about the binding signal (ETV1) of the same sequence?
Answer: 1.39 fold enrichment (6-mer frequency, TF over GST control)
